D3 ag = D3 dopamine receptor (human) agonism | max activation, % | AID 652048 | D3R DiscoveRx beta-arrestin cells, luminescence, 90 min | 0.58% of 410,000 active; in the data active = max activation above about 30%; also: 0% is about no effect
Target sequence (P35462 whole entry, looked up): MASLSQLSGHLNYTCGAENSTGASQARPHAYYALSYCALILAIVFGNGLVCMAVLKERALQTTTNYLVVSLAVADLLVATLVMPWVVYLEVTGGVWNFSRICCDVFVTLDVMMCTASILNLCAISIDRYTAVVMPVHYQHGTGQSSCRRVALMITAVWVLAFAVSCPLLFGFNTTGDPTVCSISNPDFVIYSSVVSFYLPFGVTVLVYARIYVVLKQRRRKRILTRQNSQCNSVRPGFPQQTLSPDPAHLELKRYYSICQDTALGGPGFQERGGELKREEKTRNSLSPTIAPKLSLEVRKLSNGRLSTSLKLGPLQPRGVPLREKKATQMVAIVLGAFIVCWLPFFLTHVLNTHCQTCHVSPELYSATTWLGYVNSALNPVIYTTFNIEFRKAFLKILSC
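Agonist-mode cell screen: cells plated at 1500/well and incubated overnight at 37 °C, then exposed to library compounds for 90 min at 37 °C. Detection reagent was added for 30–60 min at room temperature, and luminescence was read.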
SW480 rerep = DNA re-replication induction in SW480 cells; 1.8% of 340,000 active; Potency, µM (titrated, usually from 46.1 µM), for the others: at the top dose re-replication activation, actives largely listed as activators; SW480 DNA re-replication, Hoechst DNA content imaging, 48 h; also: potency is read from the fitted curve at half-maximal effect; % of control where 0% means no effect; nearly all actives have a fitted effect of over 55% in size
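Readout is total intensity of Hoechst-stained nuclei, excited at 405 nm and collected at 500-530 nm. Compound treatment lasted 48 hr at 37 C in 5% CO2 before staining.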
DRD3 antagonist = blocks the human D3 dopamine receptor | P35462 | D3R cells, DiscoveRx beta-arrestin luminescence, antagonist mode; active compounds read low | max response, negative = inhibition, % | 2.5% of 360,000 active | AID 652054; in the data active = max response below about -50%; inconclusive = no clear call, values can overlap the other calls; also: % is scaled to controls: 0 for no effect and ±100 for the full control effect
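Cells plated overnight at 1500 cells/well, then exposed to library compounds with dopamine controls for 90 minutes at 37 degrees C. DiscoveRx reagent added for 30–60 minutes at room temperature; luminescence read, quantitative HTS format.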
MCF10A rerep = inducers of DNA re-replication in MCF 10A breast cells | MCF 10A DNA re-replication, Hoechst nuclear intensity, 48 h | Potency, µM (titrated, usually from 46.1 µM), without a hit: top-dose activity, positive = re-replication, most hits filed as activators | 2.9% of 350,000 active | AID 624296; also: potency is read from the fitted curve at half-maximal effect; % of control where 0% means no effect; nearly all actives have a fitted effect of over 50% in size
KB-3-1 cytotox = kills parental KB-3-1 adenocarcinoma cells. KB-3-1 viability, CellTiter-Glo ATP luminescence, 72 h. Potency, µM (highest dose often 46.1 µM), hits mostly cytotoxic. 1.4% of 400,000 active; also: potency is read from the fitted curve at half-maximal effect; % is scaled to controls: 0 for no effect and ±100 for the full control effect; nearly all actives have a fitted effect of over 60% in size
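72 h, 37 °C compound treatment of KB-3-1 parental cells; CellTiter-Glo added, 10 min, luminescence read. Data corrected against DMSO-only plates and normalized before curve fitting.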
KB-V1 cytotox = KB-V1 MDR subline cytotoxicity | 3.4% of 400,000 active | KB-V1 MDR cells viability, CellTiter-Glo, 72 h | Potency, µM (series often up to 46.1 µM), usual class: cytotoxic; also: potency is read from the fitted curve at half-maximal effect; % is scaled to controls: 0 for no effect and ±100 for the full control effect; nearly all actives have a fitted effect of over 60% in size
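Cytotoxicity toward P-gp-expressing KB-V1 cells was determined as loss of CellTiter-Glo luminescence after 72 h at 37 degrees C. Compounds were tested in quantitative HTS format across a concentration range, with curves fitted to normalized data.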
Starred values were filed as active, the others as inactive; i = inactive; ? = inconclusive; . = no result shown. Shown are actives, neighbours in structure and some others; about 8.9% of the full set was active somewhere. Unless noted, calls follow the shape of the dose curve; as a rule, active = well fitted curve in the direction sought with a large enough effect; inconclusive = small, poorly fitted or top-dose-only effect, or another doubt; inactive = no such curve, though single readings can be large; an effect the other way counts as inactive or inconclusive.

SMILES	D3 ag	SW480 rerep	DRD3 antagonist	MCF10A rerep	KB-3-1 cytotox	KB-V1 cytotox
Cc1[nH]c2ccccc2c1C(=O)COC(=O)c1c(-c2c(F)cccc2Cl)noc1C	-2	10%	8	?	?	16µM*
COc1ccc(-c2cc(C)no2)cc1S(=O)(=O)Nc1ccccc1	-7	?	?	?	?	i
COC(=O)CSc1nc2sc3c(c2c(=O)n1Cc1ccccc1)CCC(C(C)(C)C)C3 (stereo not drawn)	-7	.	.	.	i	i
Cc1cc(C)cc(C(=O)NCCc2csc(-c3ccc(C(F)(F)F)cc3)n2)c1	8	.	.	.	.	.
Cc1cc(C)n(/N=C/c2ccccc2)c(=O)c1C#N	3	-3%	14	-1%	i	i
COc1ccc(Cl)cc1NC(=O)CN(C)C(=O)c1cn2ccccc2n1	0	13µM*	12	?	?	?
CCc1ccc(NCc2cc3cc4c(cc3n(CC(=O)Nc3ccc(C)cc3)c2=O)OCO4)cc1	-4	.	.	.	i	i
Cc1ccc2c(c1)C(C)CC(C)(C)N2C(=O)CN1CCN(C)CC1 (stereo not drawn)	-23	?	-93*	18%	i	i
COc1ccc(C(=O)NCC(=O)NCC2COc3ccccc3O2)cc1 (stereo not drawn)	0	?	-52*	13%	i	i
COc1cc(C(=O)Oc2cccc(/C=N/NC(=O)c3cc(C)[nH]n3)c2)cc(OC)c1OC	10	1%	80	3%	i	i
CS(=O)(=O)c1ncc(Cl)c(C(=O)Nc2ccc(OC(F)F)cc2)n1	-19	1.8µM*	-152*	5.2µM*	?	?
COc1ccccc1/C=N/NC(=O)c1ccc(-c2ccccc2)cc1	0	6%	-15	18µM*	i	i
CCOc1ccccc1NCc1nnc2n1CCCCC2	4	.	.	.	i	?
Cc1ccc2nsnc2c1NC(=O)c1ccc([N+](=O)[O-])o1	2	2%	9	21µM*	4.1µM*	?
CC(=O)N1CCC(N(C(=O)Nc2ccc(C)c(F)c2)C(C)C)CC1	1	.	.	.	i	i
Cc1ccc2occ(/C=N/NC(=O)c3ccc(Cl)cc3)c(=O)c2c1	-5	-1%	-6	15%	i	?
COc1cccc(/C=N/NC(=O)c2cc3c(OC)c(OC)ccc3[nH]2)c1OC	1	23µM*	69	?	9.2µM*	i
COc1ccc(/C=N/Nc2nc(-c3ccc(Cl)cc3)cc(C(F)(F)F)n2)cc1OC	2	-4%	46	26%	i	7.3µM*
COc1cc(/C=N/N2CCN(Cc3ccc(Cl)cc3)CC2)cc(Br)c1O	-1	-7%	-14	0%	i	i
COc1ccc(-n2nc3c(c2NC(=O)c2c(-c4ccccc4Cl)noc2C)CS(=O)(=O)C3)cc1	-3	3%	?	7%	i	9.2µM*
Cc1nc(N2CCN(c3ccccn3)CC2)c2c(C)c(C(=O)Nc3ccc(F)cc3F)sc2n1	5	?	5	?	i	12µM*
O=C(Cn1nnc(-c2ccccc2Cl)n1)Nc1ccc(Br)cc1	2	.	.	.	.	.
Cc1ccc(C(=O)O)cc1N1C(=O)c2cccc3c([N+](=O)[O-])ccc(c23)C1=O	5	?	-15	18µM*	?	i
Cc1ccc2nc(CN3CCN(S(=O)(=O)c4ccc(F)cc4)CC3)oc2c1	-5	.	.	.	i	i
COc1ccc(C)cc1Nc1n[n+](-c2ccccc2)c(-c2ccc(OC)c(OC)c2OC)s1	-59	0%	?	-17%	?	i
SMILES	D3 ag	SW480 rerep	DRD3 antagonist	MCF10A rerep	KB-3-1 cytotox	KB-V1 cytotox
CC(C)(C)c1nc(CN2CCOCC2)cc(CN2CCOCC2)c1O	-3	-4%	-70*	10%	i	?
O=C1CC[C@H](C(=O)N[C@@H]2C[C@H]2c2ccccc2)N1	.	-5%	.	-1%	.	.
O=C(NCCCNC(=O)c1cnccn1)c1ccc(Br)cc1	-3	1%	-5	5%	i	i
N#CCSc1nc2ccccc2c(=O)n1CC1CCCC1	1	-2%	15	26%	i	i
O=c1oc(-c2cccc(Cl)c2)nc2c1cnn2-c1ccccc1	-4	-4%	-23	10%	i	i
c1nc(NCCCN2CCCCC2)c2cc(-c3ccc4c(c3)OCO4)ccc2n1	.	.	.	.	?	i
O=C(CN1CCN(Cc2ccccc2)CC1)Nc1cccc(Cl)c1	-14	2%	-28	7%	i	?
COc1ccccc1/C=C/c1ccnc2ccccc12	.	.	.	.	i	i
O=C(Nc1nc(-c2ccccc2)cs1)c1cccc(S(=O)(=O)N2CCN(Cc3ccccc3)CC2)c1	0	0%	14	29%	i	i
CC(N=Cc1cc([N+](=O)[O-])ccc1O)c1ccccc1 (stereo not drawn)	-4	0%	-52*	-5%	i	i
CCc1nnc2c3ccccc3nc(Nc3ccccc3OC)n12	-7	.	.	.	i	i
CC(=O)Oc1c(C)cc(OCC(O)CNC(C)C)c(C)c1C (stereo not drawn)	6	2%	.	2%	.	.
Cc1c(NS(C)(=O)=O)cccc1-c1nc2cccnc2s1	1	-16%	-51*	?	i	?
COc1ccc(/C=N/NC(=O)c2cccc([N+](=O)[O-])c2)cc1O	-9	?	-5	?	i	i
COc1ccc(N2CCN(C(=O)CSc3nnc4c(C)cc5cc(C)ccc5n34)CC2)cc1	8	-5%	13	-3%	i	5.8µM*
COc1ccccc1NC(=O)C1=C(C)Nc2nc(-c3ccco3)nn2C1c1ccccc1F (stereo not drawn)	3	.	.	.	i	i
CN(C)c1nc2c(N)ncnc2n1C1OC(CO)C(O)C1O (stereo not drawn)	2	0%	4	0%	i	i
CN(C)c1ccc(/C=C\C=C/c2ccnc3ccccc23)cc1	.	.	.	.	0.92µM*	i

Screening results (PubChem BioAssay)
